Laboratory results from PubChem BioAssay (NCI).
About 79,000 compounds went through this panel and 15% of them were active in at least one assay; those are over-represented in the sample as a whole. The source made the active and inactive calls. Cut-off read from the data, not from the text of the source: active = growth inhibition above about 70%; inactive = the rest.

What was measured:
[1] = NCI Yeast Anticancer Drug Screen. Data for the rad52 strain (AID 147);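 note: 0% = growth of vehicle-treated control cultures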; conditions: S. cerevisiae rad52 mutant growth inhibition, active compounds read high
Outline: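 Genetically altered yeast (DNA damage repair defect) treated with compound; inhibition calculated relative to vehicle.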

[2] = NCI Yeast Anticancer Drug Screen. Data for the wt1 strain (AID 149);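 note: 0% = growth of vehicle-treated wt1 cultures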; conditions: S. cerevisiae wt1 strain (SPY 50644) growth inhibition, active compounds read high
Outline: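 Using yeast strain wt1, compound-induced growth inhibition was determined against vehicle-treated cultures.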

[3] = NCI Yeast Anticancer Drug Screen. Data for the rad50EPP+ strain (AID 151);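 note: 0% = growth of vehicle-treated control cultures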; conditions: S. cerevisiae rad50 mutant strain, active compounds read high
Outline: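 Strain rad50EPP+; compound exposure; % growth inhibition vs vehicle.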

[4] = NCI Yeast Anticancer Drug Screen. Data for the mgt1 strain (AID 153); conditions: S. cerevisiae mgt1 mutant growth inhibition, active compounds read high
Outline: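 Read-out: yeast growth inhibition vs vehicle control. Strain mgt1, drawn from a panel altered in DNA damage repair or cell cycle control.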

[5] = NCI Yeast Anticancer Drug Screen. Data for the rad50 strain (AID 155);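 note: 0% = growth of vehicle-only cultures of the same strain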; conditions: S. cerevisiae rad50 strain growth inhibition, active compounds read high
Outline: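 Relative growth inhibition (compound vs vehicle) was measured in yeast with a defined repair-gene alteration.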

[6] = NCI Yeast Anticancer Drug Screen. Data for the mec2-1 strain (AID 157); conditions: S. cerevisiae mec2-1 strain, active compounds read high
Outline: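 Cells of the genetically defined mec2-1 yeast strain are incubated with test compound. Inhibition of growth is calculated against vehicle-treated controls.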

[7] = NCI Yeast Anticancer Drug Screen. Data for the rad14 strain (AID 159);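 note: 0% = growth of vehicle-treated control cultures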; conditions: S. cerevisiae rad14 strain growth inhibition, active compounds read high
Outline: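 Screen for anticancer potential: a yeast strain altered in DNA damage repair is grown with compound, and reduced growth is quantified against vehicle controls.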

[8] = NCI Yeast Anticancer Drug Screen. Data for the sgs1 mgt1 strain (AID 161);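 note: 0% = growth of cultures given vehicle only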; conditions: S. cerevisiae sgs1 mgt1 strain, active compounds read high
Outline: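 Inhibition of yeast growth, normalised to vehicle-treated controls, is reported for a strain bearing genetic alterations in DNA damage repair.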

[9] = NCI Yeast Anticancer Drug Screen. Data for the CLN2oe strain (AID 163);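 note: 0% = growth of vehicle-only control cultures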; conditions: S. cerevisiae CLN2oe strain, active compounds read high
Outline: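 Strain altered in cell-cycle control, incubated with compound; growth compared to solvent-treated controls.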

[10] = NCI Yeast Anticancer Drug Screen. Data for the cln2 rad14 strain (AID 165);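 note: 0% = growth equal to vehicle treated cultures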; conditions: S. cerevisiae cln2 rad14 strain, active compounds read high
Outline: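 The screen exposed genetically defined yeast (cln2 rad14) to test compounds and scored growth inhibition relative to vehicle-treated controls.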

[11] = NCI Yeast Anticancer Drug Screen. Data for the bub3 strain (AID 167); conditions: S. cerevisiae bub3 mutant strain, active compounds read high
Outline: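 Screening used yeast with an engineered genetic alteration affecting cell cycle control. Compound-exposed cultures were compared with vehicle cultures, and reduced growth was taken as inhibition.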

[12] = NCI Yeast Anticancer Drug Screen. Data for the wt2 strain (AID 169);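 note: 0% = growth of vehicle-treated yeast cultures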; conditions: S. cerevisiae wt2 strain growth inhibition, active compounds read high
Outline: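 Steps: yeast strain treated with compound; growth recorded; inhibition calculated relative to cultures given vehicle alone.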

[13] = NCI Yeast Anticancer Drug Screen. Data for the mlh1 strain (AID 171);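 note: 0% = growth of vehicle-treated control cultures of the same strain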; conditions: S. cerevisiae mlh1 strain growth inhibition, active compounds read high
Outline: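 Yeast screen: mutant strain plus compound, growth scored against vehicle control wells.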

[14] = NCI Yeast Anticancer Drug Screen. Data for the sgs1 strain (AID 173);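 note: 0% = growth of vehicle-only control cultures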; conditions: S. cerevisiae sgs1 mutant, active compounds read high
Outline: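 Inhibition of yeast growth served as the measure. The mutant strain was treated with each compound, and growth was normalised to cultures receiving vehicle alone.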

[15] = NCI Yeast Anticancer Drug Screen. Data for the mlh1 rad18 strain (AID 175); conditions: S. cerevisiae mlh1 rad18 strain growth inhibition, active compounds read high
Outline: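 Compound-treated yeast growth, normalised to vehicle controls. Strain bears defined DNA repair mutations.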

[16] = NCI Yeast Anticancer Drug Screen. Data for the rad18 strain (AID 177); conditions: S. cerevisiae rad18 mutant growth inhibition, active compounds read high
Outline: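 Inhibition values reflect reduced yeast growth compared with vehicle-treated controls, using a strain engineered with a DNA damage repair defect.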

[17] = at 5.0 µM (retest, dose inferred, filed as 0.5)
[18] = at 50.0 µM (retest, dose inferred, filed as 5.0)

Measured: growth inhibition

CCC(C)OC(=O)Nc1ccc(C)c(NC(=O)OC(C)CC)c1 (stereo not drawn)
active: [1]; at 100.0 µM 96% | [2]; at 100.0 µM 73% | [3]; at 100.0 µM 74% | [4]; at 100.0 µM 96% | [5]; [18] 76% | [5]; at 100.0 µM 96% | [6]; at 50.0 µM 76% | [6]; at 100.0 µM 90% | [7]; at 100.0 µM 94% | [8]; [18] 85% | [8]; at 50.0 µM 79.4% | [9]; at 100.0 µM 95% | [10]; [18] 74% | [10]; at 50.0 µM 80% | [11]; [18] 83% | [11]; at 50.0 µM 75% | [11]; at 100.0 µM 94% | [12]; at 100.0 µM 96% | [13]; at 100.0 µM 96% | [14]; at 100.0 µM 96% | [15]; [18] 89% | [15]; at 50.0 µM 79.5% | [16]; at 100.0 µM 96%
inactive: [1]; at 1.2 µM -1% | [1]; at 3.7 µM -1% | [1]; at 11.0 µM 3% | [1]; at 33.0 µM 9% | [2]; at 1.2 µM -3% | [2]; at 3.7 µM 0% | [2]; at 11.0 µM -5% | [2]; at 33.0 µM 2% | [3]; at 1.2 µM -2% | [3]; at 3.7 µM -5% | [3]; at 11.0 µM -1% | [3]; at 33.0 µM 11% | [4]; at 1.2 µM -2% | [4]; at 3.7 µM -2% | [4]; at 11.0 µM -1% | [4]; at 33.0 µM 1% | [5]; at 1.2 µM 1% | [5]; at 3.7 µM 1% | [5]; [17] 4% | [5]; at 11.0 µM 2% | [5]; at 33.0 µM 9% | [5]; at 50.0 µM 54% | [6]; at 1.2 µM -2% | [6]; at 3.7 µM 0% | [6]; [17] -11% | [6]; at 11.0 µM -2% | [6]; at 33.0 µM 2% | [6]; [18] 18% | [7]; at 1.2 µM 0% | [7]; at 3.7 µM 2% | [7]; at 11.0 µM 1% | [7]; at 33.0 µM 6% | [8]; [17] 1% | [9]; at 1.2 µM 3% | [9]; at 3.7 µM 2% | [9]; at 11.0 µM 7% | [9]; at 33.0 µM 22% | [10]; [17] -4% | [11]; at 1.2 µM -3% | [11]; at 3.7 µM -2% | [11]; [17] 2% | [11]; at 11.0 µM -3% | [11]; at 33.0 µM 4% | [12]; at 1.2 µM 0% | [12]; at 3.7 µM 1% | [12]; at 11.0 µM -2% | [12]; at 33.0 µM 6% | [13]; at 1.2 µM -1% | [13]; at 3.7 µM -3% | [13]; at 11.0 µM -5% | [13]; at 33.0 µM 2% | [14]; at 1.2 µM -5% | [14]; at 3.7 µM -5% | [14]; at 11.0 µM -5% | [14]; at 33.0 µM 9% | [15]; [17] 12% | [16]; at 1.2 µM -4% | [16]; at 3.7 µM -5% | [16]; at 11.0 µM -8% | [16]; at 33.0 µM 6%
